From PubChem BioAssay (NCATS)
Where “and” joins values, the source holds several entries; their conditions need not be identical. Identical values can stand only once. Inconclusive results are not listed. Calls of active or inactive are those of the source. Unless noted, calls follow the shape of the dose curve; as a rule, active = well fitted curve in the direction sought with a large enough effect; inconclusive = small, poorly fitted or top-dose-only effect, or another doubt; inactive = no such curve, though single readings can be large; an effect the other way counts as inactive or inconclusive.

Legend:
[1] = system: Es-2; assay: Primary qHTS to identify gynecologic anti-cancer compounds using libraries of approved drugs and bioactive compounds (AID 1345084); conditions: Gynecologic cancer cell panel viability, ATPlite luminescence, 48 h; series mostly up to 57.5 µM; also: % is scaled to controls: 0 for no effect and ±100 for the full control effect; nearly all actives have a fitted effect of over 55% in size
In short: (§1)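 Measured: luminescence after ATPlite addition (15 min, RT). Exposure: 48 h, 37 C, 5% CO2.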

[2] = system: HeLa; assay: as above; conditions: Gynecologic cancer cell panel viability, ATPlite luminescence, 48 h; series mostly up to 57.5 µM
In short: as §1

[3] = system: Hek293T; assay: as above; conditions: Gynecologic cancer cell panel viability, ATPlite luminescence, 48 h, control line for the selectivity index; series mostly up to 57.5 µM
In short: as §1

[4] = system: JEG-3; assay: as above; conditions: Gynecologic cancer cell panel viability, ATPlite luminescence, 48 h; series mostly up to 57.5 µM
In short: as §1

[5] = system: OV90; assay: as above; conditions: Gynecologic cancer cell panel viability, ATPlite luminescence, 48 h; series mostly up to 57.5 µM
In short: as §1

[6] = system: PA-1; assay: as above; conditions: Gynecologic cancer cell panel viability, ATPlite luminescence, 48 h; series mostly up to 57.5 µM
In short: as §1

[7] = system: SKOV3; assay: as above; conditions: Gynecologic cancer cell panel viability, ATPlite luminescence, 48 h; series mostly up to 57.5 µM
In short: as §1

[8] = system: Tov-21-G; assay: as above; conditions: Gynecologic cancer cell panel viability, ATPlite luminescence, 48 h; series mostly up to 57.5 µM
In short: as §1

[9] = system: Tov112D; assay: as above; conditions: Gynecologic cancer cell panel viability, ATPlite luminescence, 48 h; series mostly up to 57.5 µM
In short: as §1

[10] = Drug repurposing screens with cells derived from glioblastoma tumor samples (AID 1345199); conditions: GBM patient neurospheres viability, ATP luminescence, 48 h; also: nearly all actives have a fitted effect of over 40% in size; also: potency is read from the fitted curve at half-maximal effect; as to activity, negative = cell killing: % is scaled to controls: 0 for no effect and ±100 for the full control effect
In short: (§2)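 Primary testing used CD133+ neurospheres from four GBM patients, seven concentrations, 48 h exposure and ATP-based viability; confirmation added three slower-growing patient lines.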

[11] = system: astro; assay: as above; conditions: viability, ATP luminescence, 48 h; series mostly up to 45.9 µM
In short: as §2

[12] = molecular target: Nuclear receptor subfamily 1 group I member 2 (Rattus norvegicus) (UniProt Q9R1A7); assay: qHTS assay for small molecule activators of the rat pregnane X receptor (rPXR) signaling pathway (AID 651751; call rule not given here; also: 0% is about no effect); conditions: rPXR reporter cells, luciferase (One-Glo), 24 h
Sequence of Nuclear receptor subfamily 1 group I member 2 (Rattus norvegicus) (Q9R1A7 whole entry, looked up): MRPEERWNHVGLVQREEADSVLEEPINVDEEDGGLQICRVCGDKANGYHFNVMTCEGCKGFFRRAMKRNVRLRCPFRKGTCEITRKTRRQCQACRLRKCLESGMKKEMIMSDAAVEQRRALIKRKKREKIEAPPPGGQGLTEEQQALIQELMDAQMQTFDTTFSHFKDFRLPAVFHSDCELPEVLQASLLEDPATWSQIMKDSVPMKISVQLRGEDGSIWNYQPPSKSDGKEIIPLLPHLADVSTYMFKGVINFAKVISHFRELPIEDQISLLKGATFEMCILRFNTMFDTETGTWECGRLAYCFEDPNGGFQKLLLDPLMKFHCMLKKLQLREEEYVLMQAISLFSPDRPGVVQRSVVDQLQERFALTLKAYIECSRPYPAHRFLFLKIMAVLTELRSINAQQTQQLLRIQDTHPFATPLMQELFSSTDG

[13] = qHTS assay for small molecule activators of the human pregnane X receptor (PXR) signaling pathway (AID 720659; call rule not given here; also: 0% is about no effect)
[14] = at 45.9 µM (top of the series), tumour line B
[15] = at 45.9 µM (top of the series), tumour line D
[16] = at 46.1 µM (top of the series), tumour line C
[17] = at 46 µM (top of the series), tumour line A

OC[C@H]1O[C@@H](Oc2ccc(O)cc2)[C@H](O)[C@@H](O)[C@@H]1O
inactive: Potency [1] | Potency [2] | Potency [3] | Potency [4] | Potency [5] | Potency [6] | Potency [7] | Potency [8] | Potency [9] | activity, negative = cell killing [10, 14] 0.949% | activity, negative = cell killing [10, 15] 7.3% | activity, negative = cell killing [10, 16] -9.99% | Potency [11]

CC(=O)O[C@H]1C[C@@H]2CC[C@@H]3[C@H](CC[C@@]4(C)[C@H]3C[C@H]([N+]3(C)CCCCC3)[C@@H]4OC(C)=O)[C@@]2(C)C[C@@H]1N1CCCCC1
inactive: Potency [1] | Potency [2] | Potency [3] | Potency [4] | Potency [5] | Potency [6] | Potency [7] | Potency [8] | Potency [9] | activity, negative = cell killing [10, 14] -12.1% | activity, negative = cell killing [10, 15] -1.11% | activity, negative = cell killing [10, 16] -3.89% | Potency [11]

Cc1c[nH]c2ccccc12
inactive: Potency [1] | Potency [2] | Potency [3] | Potency [4] | Potency [5] | Potency [6] | Potency [7] | Potency [8] | Potency [9] | activity, negative = cell killing [10, 14] -3.32% | activity, negative = cell killing [10, 15] -13.8% | activity, negative = cell killing [10, 16] -16.3% | Potency [11]

CCOC(=O)[C@H](CCc1ccccc1)N[C@@H](C)C(=O)N1[C@H](C(=O)O)C[C@@H]2CCC[C@@H]21
inactive: Potency [1] | Potency [2] | Potency [3] | Potency [4] | Potency [5] | Potency [6] | Potency [7] | Potency [8] | Potency [9] | activity, negative = cell killing [10, 14] -17.1% | activity, negative = cell killing [10, 15] 6.01% | activity, negative = cell killing [10, 16] -13.2% | Potency [11]

C/C=C/c1ccc(O)c(OC)c1
inactive: Potency [1] | Potency [2] | Potency [3] | Potency [4] | Potency [5] | Potency [6] | Potency [7] | Potency [8] | Potency [9] | activity, negative = cell killing [10, 14] -4.55% | activity, negative = cell killing [10, 15] -0.156% | activity, negative = cell killing [10, 16] -3.58% | Potency [11] | max response [12] 1.38% and 1.79% | outcome [13]

CCC(C(=O)OCCOCCN(CC)CC)c1ccccc1 (configuration not stated)
active: Potency ([10]; tumour line A) 14.1 µM
inactive: Potency [1] | Potency [2] | Potency [3] | Potency [4] | Potency [5] | Potency [6] | Potency [7] | Potency [8] | Potency [9] | activity, negative = cell killing [10, 16] -29.9% | Potency [11]

CCc1cc(Cl)c(OC)c(C(=O)NC[C@@H]2CCCN2CC)c1O
inactive: Potency [1] | Potency [2] | Potency [3] | Potency [4] | Potency [5] | Potency [6] | Potency [7] | Potency [8] | Potency [9] | Potency [11]

O=C(O)Cc1csc(-c2ccc(Cl)cc2)n1
inactive: Potency [1] | Potency [2] | Potency [3] | Potency [4] | Potency [5] | Potency [6] | Potency [8] | Potency [9] | activity, negative = cell killing [10, 14] -6.84% | activity, negative = cell killing [10, 15] 8.21% | activity, negative = cell killing [10, 17] -20.7% | activity, negative = cell killing [10, 16] -23.2% | Potency [11]

CCCCOC(=O)CC(CC(=O)OCCCC)(OC(C)=O)C(=O)OCCCC
inactive: Potency [1] | Potency [2] | Potency [3] | Potency [4] | Potency [5] | Potency [6] | Potency [7] | Potency [8] | Potency [9] | activity, negative = cell killing [10, 14] -5.84% | activity, negative = cell killing [10, 15] -7.23% | activity, negative = cell killing [10, 16] -12.4% | Potency [11] | max response [12] 12%

CCCCCCCC/C=C\CCCCCCCCN
inactive: Potency [1] | Potency [2] | Potency [3] | Potency [4] | Potency [5] | Potency [6] | Potency [7] | Potency [8] | Potency [9] | activity, negative = cell killing [10, 14] -5.85% | activity, negative = cell killing [10, 15] -1.47% | activity, negative = cell killing [10, 16] -19.7% | Potency [11] | max response [12] 3.35% | outcome [13]

CCNC(=O)/C=C/c1cccc(Br)c1
inactive: Potency [1] | Potency [2] | Potency [3] | Potency [4] | Potency [5] | Potency [6] | Potency [7] | Potency [8] | activity, negative = cell killing [10, 14] -10.7% | activity, negative = cell killing [10, 15] -16% | activity, negative = cell killing [10, 16] -17.6% | Potency [11]

COc1ccc(C(=O)c2ccccc2)c(O)c1
inactive: Potency [1] | Potency [2] | Potency [3] | Potency [4] | Potency [5] | Potency [6] | Potency [7] | Potency [8] | Potency [9] | activity, negative = cell killing [10, 14] 1.18% | activity, negative = cell killing [10, 15] -2.35% | activity, negative = cell killing [10, 16] -6.38% | Potency [11] | max response [12] 7.56% and 2.38%

CC(=O)NCCCCCC(=O)O
inactive: Potency [1] | Potency [2] | Potency [3] | Potency [4] | Potency [5] | Potency [6] | Potency [8] | Potency [9] | activity, negative = cell killing [10, 14] -15.6% | activity, negative = cell killing [10, 15] -10% | activity, negative = cell killing [10, 17] -23.3% | activity, negative = cell killing [10, 16] -20.2% | Potency [11]

O=C(O)C1(C(=O)O)CCC1.[NH2-].[NH2-].[Pt+2]
inactive: Potency [1] | Potency [2] | Potency [3] | Potency [4] | Potency [5] | Potency [6] | Potency [7] | Potency [8] | Potency [9] | activity, negative = cell killing [10, 14] -20.6% | activity, negative = cell killing [10, 15] -8.04% | activity, negative = cell killing [10, 16] -13.1% | Potency [11]

C[C@@H](O)[C@H]1C(=O)N2C(C(=O)O)=C([C@H]3CCCO3)S[C@H]12
inactive: Potency [1] | Potency [2] | Potency [3] | Potency [4] | Potency [5] | Potency [6] | Potency [7] | Potency [8] | Potency [9] | activity, negative = cell killing [10, 14] -7.31% | activity, negative = cell killing [10, 15] -12.1% | activity, negative = cell killing [10, 16] -5.94% | Potency [11]

C[C@]12CCC(=O)C=C1C=C[C@@H]1[C@@H]2CC[C@@]2(C)[C@H]1CC[C@@]21CCC(=O)O1
inactive: Potency [1] | Potency [2] | Potency [3] | Potency [4] | Potency [5] | Potency [6] | Potency [7] | Potency [8] | Potency [9] | activity, negative = cell killing [10, 14] -20% | Potency [11]
